Data published in PubChem BioAssay (Tox21).
Results filed as inconclusive are left out. Activity calls are given as the source filed them. Unless noted, calls come from the whole dose curve; as a rule, active = well fitted curve in the direction sought with a large enough effect in the repeat runs; inconclusive = weak or mixed curves; inactive = no such curve, though single readings can be large; an effect the other way counts as inactive or inconclusive.

What was measured:
[1] = biological target: Retinoic acid receptor RXR-alpha (Homo sapiens) (UniProt P19793); assay: qHTS assay to identify small molecule agonists of the RXR signaling pathway (AID 1159527; calls by dose curve; note: nearly all actives have a fitted effect of over 35% in size)
Outline: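 16 hr incubation of compound-treated RXR-alpha-UAS-bla HEK 293T cells (2% charcoal-stripped FBS, 37 C) preceded a 2 hr room-temperature LiveBLAzer FRET substrate step and blue/green fluorescence measurement.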

[2] = qHTS assay to identify small molecule agonists of the RXR signaling pathway - cell viability counter screen (AID 1159529);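 note: HEK 293T cells carrying an RXR-alpha UAS beta-lactamase reporter; series mostly up to about 77 µM; nearly all actives have a fitted effect of over 50% in size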
Outline: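 In this parallel viability measure, GeneBLAzer RXR-alpha HEK 293T cells (2% charcoal-stripped FBS) were given a 5 hr preincubation, treated with compounds 16 hr at 37 C, and read by CellTiter-Glo luminescence.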

[3] = qHTS assay to identify small molecule antagonists of the retinoid acid receptor (RAR) signaling pathway - cell viability counter screen (AID 1159551); note: nearly all actives have a fitted effect of over 35% in size
Outline: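 Viability of C3RL4 cells is quantified from ATP by luminescence after 6 h treatment at 37 C with compounds and 1 uM retinol.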

[4] = qHTS assay to identify small molecule antagonists of the retinoic acid receptor (RAR) signaling pathway (AID 1159552; note: nearly all actives have a fitted effect of over 50% in size)
Outline: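 C3RL4 RARE-luc cells, overnight plating; retinol 1 uM final added right after compound; 6 hr 37 C; luciferase read at 30 min RT.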

[5] = qHTS assay to identify small molecule agonists of the retinoic acid receptor (RAR) signaling pathway (AID 1159553); note: potency is the fitted concentration of half-maximal effect
Outline: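 Compounds dissolved in DMSO were pinned onto C3RL4 cells seeded the previous day, and plates were held 6 hr at 37 C. RARE-driven luciferase output was then read by luminescence.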

[6] = biological target: Luciferin 4-monooxygenase (Photinus pyralis) (UniProt P08659); assay: qHTS assay to identify small molecule inhibitors of firefly luciferase (AID 1224835); note: series mostly up to about 120 µM; nearly all actives have a fitted effect of over 25% in size
Outline: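 Biochemical qHTS: compounds run as interplate titrations against purified firefly enzyme, with D-luciferin and ATP each at its KM concentration. Light output recorded by CCD imaging.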

[7] = qHTS assay to identify small molecule agonists of the constitutive androstane receptor (CAR) signaling pathway - cell viability counter screen (AID 1224836); note: nearly all actives have a fitted effect of over 45% in size; note: potency is the fitted concentration of half-maximal effect; for viability change, negative = cytotoxic: series mostly up to about 92 µM
Outline: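 Using CellTiter-Fluor, viability of HepG2 cells harbouring hCAR and CYP2B6-2.2kb was measured following 23 h incubation with a 15-concentration compound series plus PK11195 (0.75 uM final).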

[8] = qHTS assay to identify small molecule antagonists of the constitutive androstane receptor (CAR) signaling pathway - cell viability counter screen (AID 1224837); note: nearly all actives have a fitted effect of over 45% in size; note: potency is the fitted concentration of half-maximal effect; for activity change, negative = cytotoxicity: series mostly up to about 92 µM
Outline: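 In quantitative HTS format, compounds at 15 concentrations were applied to HepG2 cells double-transfected with hCAR and CYP2B6-2.2kb under 50 nM CITCO stimulation; live-cell protease activity was read after 23 hr via CellTiter-Fluor.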

[9] = biological target: Nuclear receptor subfamily 1 group I member 3 (Homo sapiens) (UniProt Q14994); assay: qHTS assay to identify small molecule antagonists of the constitutive androstane receptor (CAR) signaling pathway (AID 1224838); note: nearly all actives have a fitted effect of over 40% in size
Outline: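 CITCO-stimulated (50 nM final) HepG2 cells stably transfected with hCAR and CYP2B6-2.2kb luciferase were exposed to compounds at 15 concentrations for 24 h at 37 C/5% CO2. A luciferase reagent was added and luminescence recorded after 30 min.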

[10] = biological target: Nuclear receptor subfamily 1 group I member 3 (Homo sapiens) (UniProt Q14994); assay: qHTS assay to identify small molecule agonists of the constitutive androstane receptor (CAR) signaling pathway (AID 1224839); note: nearly all actives have a fitted effect of over 15% in size; note: potency is the fitted concentration of half-maximal effect;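 for activation: HepG2 cells stably carrying human CAR and a CYP2B6 luciferase reporter; series mostly up to about 92 µM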
Outline: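 Double-stable HepG2 cells (hCAR, CYP2B6-2.2kb) seeded 4 h before compound addition. Exposure 24 h with 0.75 uM PK11195 final. Luciferase detected by ONE-Glo.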

[11] = qHTS assay to identify small molecule antagonists of the estrogen related receptor signaling pathway with the pleiotropic PPARgamma coactivator (PGC) from Tox21 10K library - cell viability counter screen (AID 1224840; active = well fitted cell-killing curve with a large enough effect in the repeat runs, not every such curve was filed as active; note: nearly all actives have a fitted effect of over 40% in size)
Outline: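 Viability counter screen, PGC/ERR cells: 17.5 h compound exposure at 37 C, CellTiter-Fluor fluorescence endpoint.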

[12] = qHTS assay to identify small molecule antagonists of the estrogen related receptor (ERR) signaling pathway from Tox21 library - cell viability counter screen (AID 1224834); note: nearly all actives have a fitted effect of over 30% in size; note: potency is the fitted concentration of half-maximal effect
Outline: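 In this quantitative HTS format, ERR cells receive compounds in DMSO and are incubated for 17.5 h at 37 C. Live-cell protease activity is then detected with CellTiter-Fluor.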

[13] = qHTS assay to identify small molecule antagonists of the estrogen related receptor signaling pathway with the pleiotropic PPARgamma coactivator (PGC) from Tox21 10K library (AID 1224841; call rule not given here; note: series mostly up to about 92 µM; actives are mostly falling curves and most rising ones were filed inactive; nearly all actives have a fitted effect of over 50% in size)
Outline: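 In the PGC/ERR line, DMSO solutions of test chemicals are pin-delivered to 2,000 cells/well six hours after dispensing. Following eighteen hours' incubation, One-Glo reagent is added and luminescence recorded.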

[14] = qHTS assay to identify small molecule agonists of the estrogen related receptor signaling pathway with the pleiotropic PPARgamma coactivator (PGC) from Tox21 10K library (AID 1224842); note: nearly all actives have a fitted effect of over 15% in size
Outline: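 PGC/ERR reporter cell line, 2,000 cells per well, incubated 6 h at 37 C before 23 nL compound in DMSO was added. After 18 h at 37 C, One-Glo luminescence read following 30 min at room temperature.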
% is set by controls: 0 for no effect and ±100 for the full control effect.

Nuclear receptor subfamily 1 group I member 3 (Homo sapiens), sequence (Q14994 whole entry, looked up): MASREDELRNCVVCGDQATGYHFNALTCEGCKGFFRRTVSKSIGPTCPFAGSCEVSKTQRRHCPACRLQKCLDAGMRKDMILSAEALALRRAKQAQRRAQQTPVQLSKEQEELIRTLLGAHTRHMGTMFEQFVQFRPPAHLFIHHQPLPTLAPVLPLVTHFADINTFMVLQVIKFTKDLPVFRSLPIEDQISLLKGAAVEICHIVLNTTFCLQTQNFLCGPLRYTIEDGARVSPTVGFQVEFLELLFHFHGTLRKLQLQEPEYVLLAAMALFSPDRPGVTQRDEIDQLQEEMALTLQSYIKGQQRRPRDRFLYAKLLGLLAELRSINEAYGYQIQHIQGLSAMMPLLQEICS
Retinoic acid receptor RXR-alpha (Homo sapiens), sequence (P19793 whole entry, looked up): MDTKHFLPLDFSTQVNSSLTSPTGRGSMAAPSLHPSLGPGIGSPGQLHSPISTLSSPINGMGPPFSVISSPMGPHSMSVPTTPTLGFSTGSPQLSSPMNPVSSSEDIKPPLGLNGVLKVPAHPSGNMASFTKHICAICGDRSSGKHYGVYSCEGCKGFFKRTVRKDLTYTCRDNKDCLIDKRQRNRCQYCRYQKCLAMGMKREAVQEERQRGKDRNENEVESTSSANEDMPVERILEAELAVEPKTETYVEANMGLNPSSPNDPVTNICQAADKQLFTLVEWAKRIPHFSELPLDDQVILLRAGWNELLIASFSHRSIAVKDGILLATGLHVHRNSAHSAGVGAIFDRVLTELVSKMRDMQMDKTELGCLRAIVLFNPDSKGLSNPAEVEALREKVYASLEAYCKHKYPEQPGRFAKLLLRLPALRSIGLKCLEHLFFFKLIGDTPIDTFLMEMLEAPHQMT
Luciferin 4-monooxygenase (Photinus pyralis), sequence (P08659 whole entry, looked up): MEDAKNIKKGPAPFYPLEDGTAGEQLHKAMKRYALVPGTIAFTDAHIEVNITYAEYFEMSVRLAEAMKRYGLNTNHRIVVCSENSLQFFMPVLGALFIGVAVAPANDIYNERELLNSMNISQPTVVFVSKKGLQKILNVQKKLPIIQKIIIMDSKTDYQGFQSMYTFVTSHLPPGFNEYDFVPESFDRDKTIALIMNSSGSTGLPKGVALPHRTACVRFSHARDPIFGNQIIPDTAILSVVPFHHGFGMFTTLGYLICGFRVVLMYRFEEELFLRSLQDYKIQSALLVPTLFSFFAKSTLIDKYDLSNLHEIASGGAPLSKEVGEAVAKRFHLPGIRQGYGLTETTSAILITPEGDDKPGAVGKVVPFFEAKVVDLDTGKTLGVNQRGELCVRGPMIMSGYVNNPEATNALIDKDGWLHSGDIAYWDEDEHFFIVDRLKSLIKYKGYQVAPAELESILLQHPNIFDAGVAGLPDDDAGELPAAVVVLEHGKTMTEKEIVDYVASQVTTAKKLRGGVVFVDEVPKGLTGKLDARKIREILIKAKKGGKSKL

Nc1cccc(O)c1
inactive: Potency [1] | outcome [2] | outcome [3] | outcome [4] | Potency [5] | Potency [6] | Potency [7] | Potency [8] | outcome [9] | Potency [10] | outcome [11]

c1ccc2c(c1)ccc1c3ccccc3ccc21
active: Potency [5] 3.94 µM
inactive: Potency [1] | outcome [2] | outcome [3] | outcome [4] | Potency [12] | Potency [7] | Potency [8] | outcome [9] | outcome [11]

N[C@@H](CCC(=O)N[C@@H](CS)C(=O)NCC(=O)O)C(=O)O
inactive: activation [1] 2.72% [at 15.8 µM] | activity change, negative = cytotoxicity [2] -1.04% [at 15.8 µM] | activity change, negative = cytotoxicity [3] 0.178% [at 19 µM] | activity, negative = inhibition [4] 29.9% [at 19 µM] | Potency [5] | viability change, negative = cytotoxic [12] 0.69% [at 19 µM] | viability change, negative = cytotoxic [7] 2.39% [at 19 µM] | activity change, negative = cytotoxicity [8] 7.5% [at 19 µM] | viability change, negative = cytotoxic [11] 15.7% [at 19 µM]

O=C1c2cccc3c2[C@H](CCC3)CN1[C@@H]1CN2CCC1CC2
inactive: Potency [1] | outcome [2] | outcome [3] | outcome [4] | Potency [5] | Potency [6] | Potency [7] | Potency [8] | outcome [11]

CC1(CO)CN(c2ccccc2)NC1=O (centres undefined)
inactive: Potency [1] | outcome [2] | outcome [3] | outcome [4] | Potency [5] | Potency [6] | Potency [7] | outcome [9] | outcome [11]

NS(=O)(=O)c1cc2c(cc1Cl)CN(C1CCCCC1)C2=O
inactive: Potency [1] | outcome [2] | outcome [3] | outcome [4] | Potency [12] | Potency [6] | Potency [7] | Potency [8] | outcome [9] | Potency [10] | outcome [11]

CCCCCCN
inactive: Potency [1] | outcome [2] | outcome [3] | outcome [4] | Potency [12] | Potency [6] | Potency [7]

CC(C)C(=O)OCc1cccc(OC(=O)[C@@H]2N3C(=O)[C@@H](NC(=O)Cc4ccccc4)[C@H]3SC2(C)C)c1
inactive: Potency [1] | outcome [2] | outcome [3] | outcome [4] | Potency [12] | Potency [6] | Potency [7] | Potency [8]

CCCCCCCCC1CCC(=O)O1 (centres undefined)
inactive: Potency [1] | outcome [2] | outcome [3] | outcome [4] | Potency [12] | Potency [6] | Potency [7] | Potency [8] | outcome [9] | outcome [11] | Potency [13] | outcome [14]
active: Potency [10] 30.6 µM

CC(=O)Nc1cccc(C)c1
inactive: Potency [1] | outcome [2] | outcome [3] | outcome [4] | Potency [5] | Potency [7] | outcome [11]

Oc1ccccc1-c1nnco1
inactive: Potency [1] | outcome [2] | outcome [3] | outcome [4] | Potency [12] | Potency [6] | Potency [8] | outcome [11]

Nc1ccc([N+](=O)[O-])c(N)c1
inactive: Potency [1] | outcome [2] | outcome [3] | outcome [4] | Potency [5] | outcome [9] | Potency [10] | Potency [13] | outcome [14]
active: Potency [12] 47.3 µM | Potency [7] 53.1 µM | Potency [8] 47.3 µM
